A number with no mark means an inactive call. Inconclusive results are not listed. A call without a number means that no potency is given here. The source made the active and inactive calls. The call rests on the fitted dose curve; in most records, active means well fitted curve in the direction sought with a large enough effect; inconclusive means small, poorly fitted or top-dose-only effect, or another doubt; inactive means no such curve, though single readings can be large; an effect the other way counts as inactive or inconclusive.
Legend:
[1] = qHTS for compounds that reverse cellular toxicity of Amyloid beta (A-beta) peptide in yeast: LOPAC Validation Assay (AID 720559)
Outline: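 Yeast cells expressing toxic A-beta were combined with pinned compounds in growth medium and incubated 48 hr at 30 C. Growth was read as absorbance at 600 nm and normalized to DMSO and to an equimolar FeCl3/clioquinol positive control.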

[2] = qHTS for Activators of Parkin Expression: LOPAC Validation Assay (NLuc Reporter) (AID 720572)
Outline: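 Compound effects on Parkin promoter activity were measured as NanoLuc luminescence after 24 h at 37 C. The neuronal reporter line also carried FLuc, which was read first. LOPAC compounds were tested at 7 concentrations, with normalization to DMSO (0%) and positive control (100%).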

[3] = qHTS for Activators of Parkin Expression: LOPAC Validation Assay (FLuc Reporter) (AID 720573)
Outline: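 Neuronal cell line stably carrying FLuc/NLuc coincidence reporter under Parkin promoter; cells plated 24 h, then compounds added in 7-point dose response for 24 h at 37 C. FLuc luminescence read; normalized to DMSO and positive control (100%).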

[4] = target: T1, Hexokinase-4 (Homo sapiens) + Glucokinase regulatory protein (Homo sapiens) (UniProt P35557+Q14397); assay: qHTS assay for inhibitors of recombinant human GCK-GKRP interaction: Diaphorase-coupled assay (AID 743205); further: potency means the concentration at half of the fitted maximal effect
T1 sequence (P35557 whole entry, looked up): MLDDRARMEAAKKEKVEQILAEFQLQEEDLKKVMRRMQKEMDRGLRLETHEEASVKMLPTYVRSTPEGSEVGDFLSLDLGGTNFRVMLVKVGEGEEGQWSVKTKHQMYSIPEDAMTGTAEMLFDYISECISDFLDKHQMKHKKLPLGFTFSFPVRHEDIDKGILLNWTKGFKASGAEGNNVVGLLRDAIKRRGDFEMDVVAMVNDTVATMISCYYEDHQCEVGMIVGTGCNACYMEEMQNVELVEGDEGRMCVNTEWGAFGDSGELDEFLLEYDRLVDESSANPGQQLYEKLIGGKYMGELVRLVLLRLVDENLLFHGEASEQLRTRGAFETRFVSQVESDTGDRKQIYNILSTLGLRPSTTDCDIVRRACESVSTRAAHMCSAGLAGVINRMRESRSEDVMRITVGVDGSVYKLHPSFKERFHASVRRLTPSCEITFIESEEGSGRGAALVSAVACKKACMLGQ
T1 sequence (Q14397 whole entry, looked up): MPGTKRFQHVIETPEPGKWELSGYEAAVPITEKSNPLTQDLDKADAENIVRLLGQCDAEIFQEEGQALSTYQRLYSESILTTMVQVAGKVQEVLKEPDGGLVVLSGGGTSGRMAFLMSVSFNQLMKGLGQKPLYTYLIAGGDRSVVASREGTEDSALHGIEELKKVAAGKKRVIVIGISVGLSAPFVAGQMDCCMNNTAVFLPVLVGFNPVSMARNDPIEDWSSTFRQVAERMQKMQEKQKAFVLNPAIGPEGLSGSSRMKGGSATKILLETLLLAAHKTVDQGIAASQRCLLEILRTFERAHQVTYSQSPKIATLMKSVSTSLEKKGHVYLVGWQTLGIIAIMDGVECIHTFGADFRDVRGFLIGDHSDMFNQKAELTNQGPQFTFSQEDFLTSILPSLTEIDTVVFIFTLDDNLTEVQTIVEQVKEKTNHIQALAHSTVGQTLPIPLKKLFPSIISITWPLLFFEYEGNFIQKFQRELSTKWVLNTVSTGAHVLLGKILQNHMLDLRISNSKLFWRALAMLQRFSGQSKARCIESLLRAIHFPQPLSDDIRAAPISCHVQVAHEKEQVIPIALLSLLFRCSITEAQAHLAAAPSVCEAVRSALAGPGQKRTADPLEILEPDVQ
Outline: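 GST-GCK (10 nM) with FLAG-GKRP (10 nM), 5 mM glucose and 0.4 mM ATP in pH 7.6 Hepes; compounds preincubated 20 min with substrate. G6PDH/diaphorase coupling converts resazurin to resorufin, read kinetically (ex 525/em 590 nm) for 30 min.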

[5] = target: T1, Hexokinase-4 (Homo sapiens) + Glucokinase regulatory protein (Homo sapiens); assay: qHTS assay for inhibitors of recombinant human GCK-GKRP interaction: ADP-Glo assay (AID 743206); further: potency means the concentration at half of the fitted maximal effect
Outline: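 Pin-transferred compounds meet a 15 nM GST-GCK/15 nM FLAG-GKRP/2 uM S6P mix (dispense concentrations). ATP is then added to 0.4 mM final with 5 mM glucose, and the reaction runs 60 min at room temperature. ADP is quantified luminescently.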

[6] = target: T1, Hexokinase-4 (Homo sapiens) + Glucokinase regulatory protein (Homo sapiens); assay: qHTS assay for inhibitors of recombinant human GCK-GKRP interaction: HTRF assay (AID 743207); further: potency means the concentration at half of the fitted maximal effect
Outline: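 GST-GCK and FLAG-GKRP (5 nM each) were combined with 2 uM S6P in pH 7.1 Hepes/MgCl2/KCl/DTT buffer, then compound and anti-FLAG XL665/anti-GST K antibodies were added. After 60 min at room temperature, HTRF 665/615 nm emission was read.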

[7] = qHTS Assay for Identifying Gametocytocidal Compounds (AID 743244);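 further: actives lower the fluorescent signal which means gametocytes are killed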; conditions: P. falciparum 3D7 stage III-V gametocytes, alamarBlue, 72 h; max response: hits give low values
Outline: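 Stage III-V P. falciparum 3D7 gametocytes, 20,000 per well, were exposed to compounds for 72 h at 37C, 5% CO2. AlamarBlue was then added for 24 h and viability was read as fluorescence at Ex 525/Em 598 nm.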

Row | Compound | outcome [1] | Potency [2] | Potency [3] | Potency [4] | Potency [5] | Potency [6] | max response [7]
1 | O=C(O)c1ccccc1Nc1cccc(OCc2ccc3ccccc3n2)c1 | inactive | inactive | inactive | inactive | inactive | inactive | 1.28%
2 | O=C(O)Cc1c[nH]c2ccc(O)cc12 | inactive | inactive | inactive | inactive | inactive | inactive | -2.34%
3 | COc1ccc(-c2ccc(N)[n+](CCCC(=O)O)n2)cc1 | inactive | inactive | inactive | inactive | inactive | inactive | 23.8%
4 | O=C(O)C1=CC(=C(c2ccc(O)c(C(=O)O)c2)c2ccc(O)c(C(=O)O)c2)C=CC1=O | inactive | inactive | inactive | 25.1 µM (active) | 4.47 µM (active) | 2.51 µM (active) | 21.2%
5 | NC(=O)CC[C@H](N)C(=O)O | inactive | inactive | inactive | inactive | inactive | inactive | -4.4%
6 | NCC(O)(CS(=O)(=O)O)c1ccc(Cl)cc1 (stereo unspecified) | inactive | inactive | inactive | inactive | inactive | inactive | -5.75%
7 | OC1(c2ccc(Cl)cc2)CCN(Cc2c[nH]c3ccccc23)CC1 | inactive | inactive | inactive | inactive | inactive | inactive | 
8 | CC(C)(C)c1ccc(/C=C/C(=O)Nc2ccc3c(c2)OCCO3)cc1 | inactive | inactive | inactive | inactive | inactive | inactive | 13.4%
9 | O=c1[nH]c(=O)c2nc3ccccc3nc2[nH]1 | inactive | inactive | inactive | inactive | inactive | inactive | 

— PubChem BioAssay (NCATS)
